PubChem BioAssay (NCATS)
Active and inactive are the calls of the source. Calls follow the shape of the dose curve; as a rule, active = well fitted inhibition curve with a large enough effect; inconclusive = small, poorly fitted or top-dose-only effect; inactive = flat fitted curve, though single readings scatter.

Biological target: Luciferin 4-monooxygenase (Photinus pyralis) (UniProt P08659)
Assay: Primary firefly luciferase (FLuc) qHTS assay for identification of artifact compounds. (AID 1845220); also: nearly all actives have a fitted effect of over 60% in size;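 as to activity change, negative = inhibition: plate controls were DMSO vehicle for no effect and no enzyme for full effect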
Details: purified firefly luciferase, luminescence, 5 min; series mostly up to 54.1 µM; activity change, negative = inhibition: at the top concentration
Outline: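 Reaction readout was CCD-imaged luminescence, taken 5 min after adding 10 nM purified firefly enzyme to compound-treated wells holding 10 uM luciferin and ATP in pH 7.6 buffer.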

SMILES	activity change, negative = inhibition	outcome
O=S(=O)(N[C@H]1CCCC[C@@H]1N1CCOCC1)c1ccc(Cl)cc1	1.33% (inactive)	
Cc1ccnc(NC(=O)C(C)c2cccc(C(=O)c3ccccc3)c2)c1 (centres undefined)		inactive
NC(N)=N/N=C/c1ccccc1Cl	1.13% (inactive)	
CNCCCC1(c2ccccc2)OC(C)(C)c2ccccc21 (centres undefined)		inactive
C=C1C(=O)O[C@@H]2C[C@H](C)C3=CC(=O)[C@H](O)[C@@]3(C)C[C@H]12		inactive
CC(C)/C=C1\NC(=O)C(C(C)C)n2c1nc1ccccc1c2=O (centres undefined)		inactive
CC/C=C\CC1C(=O)C=CC1(CCCCC1CCC(=O)O1)OC(C)=O (centres undefined)	2.55% (inactive)	
COc1ccc(CN2CCN(C(=O)CCNC(=O)c3ccc(C(C)(C)C)cc3)CC2)cc1		inactive
C=C1C(=O)O[C@H]2C3=C(C)CCC[C@]3(C)C(=O)C[C@@H]12		inactive
NC(=O)c1nc(Nc2ccccc2)sc1NC(=O)C1CCCCC1		inactive
CCOC(=O)c1cnc2ccc(-c3cncc(NS(=O)(=O)c4ccccc4)c3)cn12	1.77% (inactive)	
Oc1ccc(-c2cnc3ccc(NCc4ccco4)nn23)cc1		inactive
Fc1ccc(-c2cncc(CN3CCN(c4cccc5c4OCCO5)CC3)c2)cc1	1.88% (inactive)	
N#Cc1ccc2ncnc(NCCc3ccccc3)c2c1	-3.52% (inactive)	
CCn1c(=O)n([C@H]2CCCN(c3nccc(-c4cc5ccccc5o4)n3)C2)c2ccccc21	3.57% (inactive)	
C=C(CCC1C(C)(O)CCC2C(C)(C)C(O)CCC12C)C(O)CO (centres undefined)	-11.8% (inactive)	
COc1cc(O)c2c(c1)C1OC1C[C@H](O)[C@H](O)C(=O)/C=C\C[C@H](C)OC2=O (some centres undefined)	1.12% (inactive)	
C=C1C(=O)O[C@H]2C1CCC(C)=C1C(=O)C=C(C)[C@@]12O (some centres undefined)	-3.69% (inactive)	
CC(=O)OC1CC(O)(C(C)C)C2C(OC(=O)c3ccc(O)cc3)C=C(C)C(=O)CC12C (centres undefined)	3.58% [at 25.7 µM] (inactive)	
Cc1ccc(NC(=O)N2CCN(c3nc(N)nc4sc(-c5cccnc5)nc34)CC2)cc1	-2.65% (inactive)	

SMILES	activity change, negative = inhibition	outcome
C=C[C@]1(C)C[C@H](O)[C@H]2C(=C)C(=O)O[C@@H]2[C@H]1C(=C)CO	-3.27% (inactive)	
C#CCOc1ccc2c(c1)c(-c1ccc(C(C)C)cc1)nc(=O)n2C(C)C	1.71% (inactive)	
CNCc1cc(-c2ccccc2F)n(S(=O)(=O)c2cccnc2)c1		inactive
C=C1C(=O)OC2/C=C(\COC(C)=O)CC/C=C(\C=O)CC(OC(=O)C(C)CC)C12 (centres undefined)		inactive [at 25.7 µM]
CCC(C)CNCC(=O)N1CCc2sccc2C1COc1cccc(C)c1 (centres undefined)		inactive
N[C@@H]1c2cccnc2[C@H](OC(=O)N2CCC(n3c(=O)[nH]c4ncccc43)CC2)CC[C@H]1c1cccc(F)c1F		inactive
Cn1cc(-c2ccc(F)c(C(F)(F)F)c2)nc1C1CCN(c2ncnc3[nH]ncc23)CC1		inactive [at 25.7 µM]
C=C1C(=O)O[C@@H]2[C@H]1CCC(C)=C(CCC(=O)O)[C@@]2(C)O	-15.9% (inactive)	
CNc1cccc(CCOc2ccc3c(c2)CN(CC(F)(F)F)C(=O)[C@H](CC(=O)O)C3)n1		inactive
CC(CCC1(O)OC2CC3C4CC=C5CC(O[C@@H]6O[C@H](CO)[C@@H](O[C@@H]7O[C@@H](C)[C@H](O)[C@@H](O)[C@H]7O)[C@H](O)[C@H]6O[C@@H]6O[C@@H](C)[C@H](O)[C@@H](O)[C@H]6O)CCC5(C)C4CCC3(C)C2C1C)CO[C@@H]1O[C@H](CO)[C@@H](O)[C@H](O)[C@H]1O (some centres undefined)	-3.06% [at 11.6 µM] (inactive)	
Cc1cc(C(=O)Cn2cc(C#N)ccc2=O)c(C)n1Cc1ccccc1	-17.2% (inactive)	
Nc1ncnc2c1nc(Cl)n2C1OC2COP(=O)(O)OC2C1O (centres undefined)		inactive
CCCC(CCC)C(=O)NCc1ccc2c(cnn2-c2ccccc2OC)c1	0.755% (inactive)	
CNC(=O)c1cc(Oc2ccc(NC(=O)c3cccc(C(F)(F)F)c3)cc2)ccn1	-12.5% (inactive)	
O=C1Nc2nc(-c3c(O)cccc3OCC3CC3)cc([C@@H]3CCCNC3)c2CO1		inactive
CC1(C)C2CCC(CO[C@@H]3O[C@H](CO[C@@H]4OC[C@](O)(CO)[C@H]4O)[C@@H](O)[C@H](O)[C@H]3O)C1C2 (some centres undefined)		inactive [at 25.7 µM]
COc1ccc(S(=O)(=O)N2CCC[C@H]2C(=O)Nc2cc(C)cc(C)c2)cc1		inactive
Cc1ccccc1C(C(=O)NC1CCCCC1)N(C(=O)Cn1cnc2ccccc21)c1cccc(F)c1 (centres undefined)		inactive
CN(C)CCOC(C)(c1ccccc1)c1ccc(Cl)cc1 (centres undefined)		inactive
